# From paper PMC7862700, “An all-to-all approach to the identification of sequence-specific readers for epigenetic DNA modifications on cytosine”
# What was measured:
# Assay in all cases: DAPPL (digital affinity profiling via proximity ligation, sequencing); 10 mM Tris-HCl pH 7.5, 50 mM NaCl, 1 mM DTT, 4% glycerol, room temperature, 30 min; GST-TFs on glutathione beads, 16-mer random dsDNA library, 0.1% formaldehyde crosslink after washing; high values mean tight binding
# Conditions in all cases: protein: recombinant; tags: N-terminal GST; dsDNA, one strand shown
# FLI1 = molecular target: T1, FLI1 (Homo sapiens, UniProt Q01543 1-452)
# T1 sequence: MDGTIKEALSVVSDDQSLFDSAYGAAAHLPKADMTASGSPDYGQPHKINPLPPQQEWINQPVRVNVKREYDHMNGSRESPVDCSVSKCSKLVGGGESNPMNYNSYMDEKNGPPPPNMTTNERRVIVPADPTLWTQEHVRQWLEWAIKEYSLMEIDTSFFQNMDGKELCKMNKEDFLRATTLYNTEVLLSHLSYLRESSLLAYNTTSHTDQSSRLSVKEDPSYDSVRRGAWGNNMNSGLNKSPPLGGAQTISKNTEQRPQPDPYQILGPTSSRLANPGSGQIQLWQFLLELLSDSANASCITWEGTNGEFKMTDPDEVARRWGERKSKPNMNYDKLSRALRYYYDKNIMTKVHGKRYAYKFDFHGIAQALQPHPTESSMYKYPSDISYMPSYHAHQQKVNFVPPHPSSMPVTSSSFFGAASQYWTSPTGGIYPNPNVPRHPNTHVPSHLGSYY
# In short: (§1)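 The binding signal reported is, for every hexamer, its read frequency for a factor over its read frequency for the tag-only sample. Reads came from pools of yeast-expressed, GST-fused human transcription factors on glutathione beads, barcoded with DNA and mixed with that sample, which were incubated with 200 nmole of a random double-stranded 16-mer DNA library in Tris/NaCl/DTT/glycerol buffer at room temperature for 30 min. After washing, the pools were crosslinked with 0.1% formaldehyde, proximity-ligated with BsaI/T4 ligase for 1 h at 37 °C, PCR-amplified and sequenced on an Illumina NextSeq500.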
# ELK1 = molecular target: T2, ELK1 (Homo sapiens, UniProt P19419 1-428)
# T2 sequence: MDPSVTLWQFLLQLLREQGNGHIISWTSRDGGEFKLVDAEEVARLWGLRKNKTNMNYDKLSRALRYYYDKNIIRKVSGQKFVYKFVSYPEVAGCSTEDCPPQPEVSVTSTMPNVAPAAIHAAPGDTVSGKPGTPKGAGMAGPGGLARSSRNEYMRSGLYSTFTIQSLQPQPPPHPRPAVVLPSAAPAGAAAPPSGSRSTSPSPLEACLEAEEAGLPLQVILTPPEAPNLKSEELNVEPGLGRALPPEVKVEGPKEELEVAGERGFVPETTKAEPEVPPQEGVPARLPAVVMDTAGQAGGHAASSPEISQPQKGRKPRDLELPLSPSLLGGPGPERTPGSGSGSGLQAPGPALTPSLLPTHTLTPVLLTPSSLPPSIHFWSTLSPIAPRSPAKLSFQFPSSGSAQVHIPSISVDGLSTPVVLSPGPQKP
# In short: as §1
# GABPA = molecular target: T3, GABPA (Homo sapiens, UniProt Q06546 1-454)
# T3 sequence: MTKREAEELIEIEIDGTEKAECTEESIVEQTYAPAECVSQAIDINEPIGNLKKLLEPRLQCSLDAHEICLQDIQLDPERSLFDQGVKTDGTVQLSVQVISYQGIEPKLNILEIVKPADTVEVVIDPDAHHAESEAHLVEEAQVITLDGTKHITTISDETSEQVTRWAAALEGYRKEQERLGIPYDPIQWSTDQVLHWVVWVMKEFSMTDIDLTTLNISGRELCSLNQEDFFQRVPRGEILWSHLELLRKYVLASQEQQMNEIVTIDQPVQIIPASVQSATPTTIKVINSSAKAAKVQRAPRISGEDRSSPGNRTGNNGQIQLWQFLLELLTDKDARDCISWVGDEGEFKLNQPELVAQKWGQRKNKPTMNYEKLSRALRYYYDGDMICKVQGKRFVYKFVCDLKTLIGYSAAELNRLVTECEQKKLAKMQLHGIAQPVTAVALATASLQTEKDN
# In short: as §1
# ERG = molecular target: T4, ERG (Homo sapiens, UniProt P11308 1-479)
# T4 sequence: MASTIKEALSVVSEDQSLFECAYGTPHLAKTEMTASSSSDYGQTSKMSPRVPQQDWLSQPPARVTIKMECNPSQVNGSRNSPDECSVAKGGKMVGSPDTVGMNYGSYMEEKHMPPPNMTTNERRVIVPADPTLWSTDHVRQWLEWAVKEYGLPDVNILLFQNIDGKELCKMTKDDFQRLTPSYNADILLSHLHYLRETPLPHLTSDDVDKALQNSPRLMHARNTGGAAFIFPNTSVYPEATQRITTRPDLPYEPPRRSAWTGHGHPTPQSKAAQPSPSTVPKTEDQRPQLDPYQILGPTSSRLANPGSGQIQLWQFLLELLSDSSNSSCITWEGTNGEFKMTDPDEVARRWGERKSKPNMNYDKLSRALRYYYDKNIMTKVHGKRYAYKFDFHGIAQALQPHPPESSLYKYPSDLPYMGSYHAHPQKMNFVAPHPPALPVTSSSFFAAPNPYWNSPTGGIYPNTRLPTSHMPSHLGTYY
# In short: as §1
# ELF1 = ELF1 (Homo sapiens, UniProt P32519 1-619)
# Sequence of ELF1 (P32519 whole entry): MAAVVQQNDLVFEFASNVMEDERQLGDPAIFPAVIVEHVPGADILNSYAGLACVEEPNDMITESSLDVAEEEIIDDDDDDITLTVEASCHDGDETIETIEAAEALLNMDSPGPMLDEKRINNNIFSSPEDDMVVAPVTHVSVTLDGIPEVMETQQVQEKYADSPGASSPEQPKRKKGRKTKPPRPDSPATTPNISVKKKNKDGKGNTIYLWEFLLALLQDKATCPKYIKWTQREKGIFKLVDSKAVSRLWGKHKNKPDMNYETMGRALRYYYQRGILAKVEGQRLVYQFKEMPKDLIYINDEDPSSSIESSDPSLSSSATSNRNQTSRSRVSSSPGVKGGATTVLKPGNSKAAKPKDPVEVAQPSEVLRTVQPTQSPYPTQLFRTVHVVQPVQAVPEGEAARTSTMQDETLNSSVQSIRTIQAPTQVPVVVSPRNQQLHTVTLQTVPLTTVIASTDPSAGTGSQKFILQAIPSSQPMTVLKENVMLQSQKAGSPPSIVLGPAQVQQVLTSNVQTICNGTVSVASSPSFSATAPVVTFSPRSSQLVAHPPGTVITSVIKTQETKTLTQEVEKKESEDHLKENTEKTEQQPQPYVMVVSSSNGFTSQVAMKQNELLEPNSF
# In short: as §1
# EHF = molecular target: T5, EHF (Homo sapiens, UniProt Q9NZC4 1-300)
# T5 sequence: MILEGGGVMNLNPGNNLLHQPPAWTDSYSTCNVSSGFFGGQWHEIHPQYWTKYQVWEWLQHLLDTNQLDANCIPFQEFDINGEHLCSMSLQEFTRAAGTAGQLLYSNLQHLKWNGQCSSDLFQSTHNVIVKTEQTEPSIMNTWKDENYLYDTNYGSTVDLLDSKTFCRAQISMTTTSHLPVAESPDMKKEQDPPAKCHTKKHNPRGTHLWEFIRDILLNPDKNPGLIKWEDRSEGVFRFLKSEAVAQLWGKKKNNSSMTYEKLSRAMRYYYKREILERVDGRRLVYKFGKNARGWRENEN
# In short: as §1
# SPI1 = SPI1 (Homo sapiens, UniProt P17947 1-270)
# In short: as §1
# SPIB = SPIB (Homo sapiens, UniProt Q01892 1-262)
# Sequence of SPIB (Q01892 whole entry): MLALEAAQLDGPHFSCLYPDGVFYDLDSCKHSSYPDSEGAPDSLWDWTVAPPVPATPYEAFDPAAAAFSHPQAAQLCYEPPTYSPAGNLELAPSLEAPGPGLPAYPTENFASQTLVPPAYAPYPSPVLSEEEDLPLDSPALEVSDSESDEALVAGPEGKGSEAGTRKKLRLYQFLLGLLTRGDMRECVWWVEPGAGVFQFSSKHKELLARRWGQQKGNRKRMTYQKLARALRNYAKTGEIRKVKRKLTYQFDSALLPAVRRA
# In short: as §1
# FEV = molecular target: T6, FEV (Homo sapiens, UniProt Q99581 1-238)
# T6 sequence: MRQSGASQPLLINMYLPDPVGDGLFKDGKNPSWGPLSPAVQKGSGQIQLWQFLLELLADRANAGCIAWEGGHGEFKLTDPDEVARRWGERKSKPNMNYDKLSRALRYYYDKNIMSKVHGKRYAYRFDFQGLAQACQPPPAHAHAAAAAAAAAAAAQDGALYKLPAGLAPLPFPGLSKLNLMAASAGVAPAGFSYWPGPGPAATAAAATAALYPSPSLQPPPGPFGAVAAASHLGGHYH
# In short: as §1
# ETV5 = ETV5 (Homo sapiens, UniProt P41161 1-510)
# Sequence of ETV5 (P41161 whole entry): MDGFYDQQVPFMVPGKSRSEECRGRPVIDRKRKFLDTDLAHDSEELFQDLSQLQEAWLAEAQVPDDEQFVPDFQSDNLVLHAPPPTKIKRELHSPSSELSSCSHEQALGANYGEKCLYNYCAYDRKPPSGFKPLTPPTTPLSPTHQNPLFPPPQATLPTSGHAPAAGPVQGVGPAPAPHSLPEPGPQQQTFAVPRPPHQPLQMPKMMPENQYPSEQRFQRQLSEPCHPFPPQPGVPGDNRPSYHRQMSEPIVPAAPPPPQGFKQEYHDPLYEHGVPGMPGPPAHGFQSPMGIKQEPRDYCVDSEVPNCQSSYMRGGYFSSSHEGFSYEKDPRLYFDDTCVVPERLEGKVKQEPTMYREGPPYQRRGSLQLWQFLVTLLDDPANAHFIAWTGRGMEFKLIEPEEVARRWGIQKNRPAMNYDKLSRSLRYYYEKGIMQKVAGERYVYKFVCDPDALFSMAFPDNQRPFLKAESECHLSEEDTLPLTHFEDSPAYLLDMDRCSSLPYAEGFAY
# In short: as §1
# SPIC = molecular target: T7, SPIC (Homo sapiens, UniProt Q8N5J4 1-248)
# T7 sequence: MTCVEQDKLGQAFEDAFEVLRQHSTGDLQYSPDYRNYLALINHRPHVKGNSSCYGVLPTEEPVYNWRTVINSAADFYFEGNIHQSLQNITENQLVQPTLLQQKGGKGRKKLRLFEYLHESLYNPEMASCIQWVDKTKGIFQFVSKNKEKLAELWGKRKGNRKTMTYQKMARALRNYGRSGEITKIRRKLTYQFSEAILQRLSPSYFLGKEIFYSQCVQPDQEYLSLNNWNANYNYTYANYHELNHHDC
# In short: as §1
# ELF4 = ELF4 (Homo sapiens, UniProt Q99607 1-663)
# Sequence of ELF4 (Q99607 whole entry): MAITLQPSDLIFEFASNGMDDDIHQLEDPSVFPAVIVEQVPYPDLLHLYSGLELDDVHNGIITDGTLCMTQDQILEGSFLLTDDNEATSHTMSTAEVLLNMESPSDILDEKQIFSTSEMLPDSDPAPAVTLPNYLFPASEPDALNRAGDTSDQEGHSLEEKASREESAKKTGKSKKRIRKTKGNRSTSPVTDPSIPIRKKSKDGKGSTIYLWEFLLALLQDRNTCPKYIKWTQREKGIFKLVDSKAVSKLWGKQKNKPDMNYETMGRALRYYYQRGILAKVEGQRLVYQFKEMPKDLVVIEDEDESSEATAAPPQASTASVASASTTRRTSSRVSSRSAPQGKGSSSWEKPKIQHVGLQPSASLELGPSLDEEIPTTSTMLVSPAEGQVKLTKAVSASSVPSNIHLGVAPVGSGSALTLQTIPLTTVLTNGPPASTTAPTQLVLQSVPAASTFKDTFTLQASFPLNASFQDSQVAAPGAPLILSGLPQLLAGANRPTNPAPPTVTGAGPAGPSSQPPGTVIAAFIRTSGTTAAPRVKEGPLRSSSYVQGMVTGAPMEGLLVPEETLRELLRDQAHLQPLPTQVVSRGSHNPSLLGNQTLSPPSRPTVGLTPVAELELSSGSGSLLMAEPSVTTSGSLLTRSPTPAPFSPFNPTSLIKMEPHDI
# In short: as §1
# ETV1 = ETV1 (Homo sapiens, UniProt P50549 1-477)
# Sequence of ETV1 (P50549 whole entry): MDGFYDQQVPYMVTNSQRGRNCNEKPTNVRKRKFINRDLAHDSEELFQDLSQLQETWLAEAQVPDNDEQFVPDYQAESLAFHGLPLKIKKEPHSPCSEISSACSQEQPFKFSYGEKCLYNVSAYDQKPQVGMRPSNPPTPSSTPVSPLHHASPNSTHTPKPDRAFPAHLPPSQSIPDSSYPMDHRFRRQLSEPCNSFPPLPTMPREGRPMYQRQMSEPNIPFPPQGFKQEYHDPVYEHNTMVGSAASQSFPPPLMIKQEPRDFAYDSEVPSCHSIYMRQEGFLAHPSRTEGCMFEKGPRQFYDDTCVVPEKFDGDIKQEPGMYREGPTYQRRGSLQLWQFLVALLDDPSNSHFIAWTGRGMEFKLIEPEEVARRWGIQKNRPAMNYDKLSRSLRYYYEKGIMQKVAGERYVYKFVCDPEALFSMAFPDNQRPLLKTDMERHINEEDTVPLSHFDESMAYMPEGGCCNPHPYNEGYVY
# In short: as §1
# ETV3L = molecular target: T8, ETV3L (Homo sapiens, UniProt Q6ZN32 1-361)
# T8 sequence: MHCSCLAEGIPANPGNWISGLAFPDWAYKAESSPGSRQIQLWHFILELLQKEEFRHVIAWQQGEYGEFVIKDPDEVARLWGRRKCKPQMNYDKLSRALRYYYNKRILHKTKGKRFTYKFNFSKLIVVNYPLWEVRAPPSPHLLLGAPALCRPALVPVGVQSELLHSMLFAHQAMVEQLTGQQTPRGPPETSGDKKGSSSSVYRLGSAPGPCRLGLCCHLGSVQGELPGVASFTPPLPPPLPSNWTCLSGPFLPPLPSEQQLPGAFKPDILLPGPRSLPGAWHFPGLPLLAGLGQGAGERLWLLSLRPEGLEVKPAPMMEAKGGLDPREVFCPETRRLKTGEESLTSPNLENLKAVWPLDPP
# In short: as §1
# ETS2 = molecular target: T9, ETS2 (Homo sapiens, UniProt P15036 1-469)
# T9 sequence: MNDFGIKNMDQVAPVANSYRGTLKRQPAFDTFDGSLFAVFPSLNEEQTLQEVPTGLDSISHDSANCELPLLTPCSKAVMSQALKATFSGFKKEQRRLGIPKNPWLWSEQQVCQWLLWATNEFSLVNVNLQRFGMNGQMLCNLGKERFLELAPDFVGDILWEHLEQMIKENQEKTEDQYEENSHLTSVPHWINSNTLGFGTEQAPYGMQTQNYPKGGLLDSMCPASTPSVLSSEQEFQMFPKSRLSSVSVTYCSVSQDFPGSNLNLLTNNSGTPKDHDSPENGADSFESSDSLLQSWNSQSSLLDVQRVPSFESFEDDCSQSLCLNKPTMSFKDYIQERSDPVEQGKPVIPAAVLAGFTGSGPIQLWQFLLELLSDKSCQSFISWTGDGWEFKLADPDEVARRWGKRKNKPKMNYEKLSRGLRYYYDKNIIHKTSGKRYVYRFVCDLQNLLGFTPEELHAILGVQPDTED
# In short: as §1
# SPDEF = molecular target: T10, SPDEF (Homo sapiens, UniProt O95238 1-335)
# T10 sequence: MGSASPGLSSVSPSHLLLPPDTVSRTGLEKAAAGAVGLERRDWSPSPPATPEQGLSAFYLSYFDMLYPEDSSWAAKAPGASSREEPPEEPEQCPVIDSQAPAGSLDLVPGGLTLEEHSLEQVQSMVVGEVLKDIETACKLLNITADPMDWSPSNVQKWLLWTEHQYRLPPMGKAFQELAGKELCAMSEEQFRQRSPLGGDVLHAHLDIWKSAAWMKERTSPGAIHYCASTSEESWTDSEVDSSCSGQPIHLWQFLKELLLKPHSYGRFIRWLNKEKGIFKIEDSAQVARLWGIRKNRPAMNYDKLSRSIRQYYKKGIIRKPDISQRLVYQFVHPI
# In short: as §1
# ETV3 = molecular target: T11, ETV3 (Homo sapiens, UniProt P41162-2 1-143)
# T11 sequence: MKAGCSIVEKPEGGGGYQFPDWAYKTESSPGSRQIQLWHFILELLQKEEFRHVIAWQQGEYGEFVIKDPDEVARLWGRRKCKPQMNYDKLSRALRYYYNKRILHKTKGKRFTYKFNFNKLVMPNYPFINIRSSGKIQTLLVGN
# In short: as §1
sequence,measurement,setting,value
GGGTTC,binding signal,FLI1,"1.06 fold enrichment (6-mer frequency, TF over GST control)"
same,binding signal,ELK1,"1.02 fold enrichment (6-mer frequency, TF over GST control)"
same,binding signal,GABPA,"1.01 fold enrichment (6-mer frequency, TF over GST control)"
same,binding signal,ERG,"1.04 fold enrichment (6-mer frequency, TF over GST control)"
same,binding signal,ELF1,"1.11 fold enrichment (6-mer frequency, TF over GST control)"
same,binding signal,EHF,"1.02 fold enrichment (6-mer frequency, TF over GST control)"
same,binding signal,SPI1,"1.11 fold enrichment (6-mer frequency, TF over GST control)"
same,binding signal,SPIB,"1.09 fold enrichment (6-mer frequency, TF over GST control)"
same,binding signal,FEV,"1.03 fold enrichment (6-mer frequency, TF over GST control)"
same,binding signal,ETV5,"1.08 fold enrichment (6-mer frequency, TF over GST control)"
same,binding signal,SPIC,"1.02 fold enrichment (6-mer frequency, TF over GST control)"
same,binding signal,ELF4,"1.12 fold enrichment (6-mer frequency, TF over GST control)"
same,binding signal,ETV1,"1.08 fold enrichment (6-mer frequency, TF over GST control)"
same,binding signal,ETV3L,"1.09 fold enrichment (6-mer frequency, TF over GST control)"
same,binding signal,ETS2,"1.07 fold enrichment (6-mer frequency, TF over GST control)"
same,binding signal,SPDEF,"1.14 fold enrichment (6-mer frequency, TF over GST control)"
same,binding signal,ETV3,"1.1 fold enrichment (6-mer frequency, TF over GST control)"
